FMDV antiviral = antivirals against foot and mouth disease virus | FMDV antiviral cell-based qHTS | Potency, µM (series often up to 57.9 µM), for inactives: top-dose activity change, negative = inhibition, most hits filed as inhibitors | 410,000 tested, 1.2% active | AID 1159524; calls by dose curve; tested in HEK293T cells; also: read-out not given here; potency is read from the fitted curve at half-maximal effect; % is scaled to controls: 0 for no effect and ±100 for the full control effect; nearly all actives have a fitted effect of over 45% in size
Marburg entry inh = inhibitors of Marburg virus binding or cell entry; 300,000 tested, 1.8% active; Potency, µM (highest dose often 37.8 µM), inactives show top-dose activity change, negative = inhibition, hits mostly inhibitors; Marburg virus pseudotyped entry inhibition, cell reporter; AID 540276; calls by dose curve; tested in HEK293 cells; also: potency is read from the fitted curve at half-maximal effect; % is scaled to controls: 0 for no effect and ±100 for the full control effect
HCV inhibitor = blocks hepatitis C virus; Huh7.5.1 HCVcc-Cre infection, luciferase reporter, 44 h; Potency, µM (doses to about 41.8 µM), inactives show at the highest dose activity change, negative = inhibition, actives largely listed as inhibitors; 340,000 tested, 3.4% active; active = well fitted inhibition curve with a large enough effect; inconclusive = small, poorly fitted or top-dose-only effect, or another doubt; inactive = no such curve, though single readings can be large or run the other way; also: potency is read from the fitted curve at half-maximal effect; % is scaled to controls: 0 for no effect and ±100 for the full control effect
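Reporter virus HCVcc-Cre (~0.5 moi) infects cells exposed to compound; seeding density 1,000 cells/well with 4 h settling beforehand. Luminescence, 15 sec read, taken 44 h post-infection following a 15 min RT substrate incubation.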
HCMV inh = inhibitors of human cytomegalovirus | activity change, negative = inhibition, % at 57.5 µM | AID 1259415 | 410,000 tested, 4.5% active | HFF cells, HCMV-luciferase reporter, 72 h; hits give low values; in the data active = activity change below about -60%; inconclusive = no clear call, values can overlap the other calls; inactive = above about -39%; also: % is scaled to controls: 0 for no effect and ±100 for the full control effect
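Human foreskin fibroblasts infected with luciferase-reporter HCMV at MOI 1 PFU/cell, compounds at two doses. Luciferase measured 72 h post infection; normalized to buffer-only basal and Salinomycin (10uM) controls.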
Lassa entry inh = blocks Lassa virus binding to or entry into cells; Lassa virus pseudotype entry inhibition, cell reporter; Potency, µM (doses to about 37.9 µM), without a hit: at the highest dose activity change, negative = inhibition, usual class: inhibitors; 300,000 tested, 1.2% active; AID 540256; calls by dose curve; tested in HEK293 cells; also: potency is read from the fitted curve at half-maximal effect; % is scaled to controls: 0 for no effect and ±100 for the full control effect; nearly all actives have a fitted effect of over 50% in size
SARS PLpro yeast = blocks SARS-CoV papain-like protease in a yeast assay; S. cerevisiae expressing SARS-CoV PLpro, growth rescue; Potency, µM (highest dose often 32.9 µM), without a hit: at the top dose activity, positive = growth rescue, hits mostly activators; 330,000 tested, 0.19% active; calls by dose curve; also: potency is read from the fitted curve at half-maximal effect; 0% is about no effect; nearly all actives have a fitted effect of over 55% in size
* hit, by the source's call; ? = inconclusive; · = no result given; [ ] = remark or other dose. Shown are actives, neighbours in structure and some others; about 8% of the full set was active somewhere.

SMILES	FMDV antiviral	Marburg entry inh	HCV inhibitor	HCMV inh	Lassa entry inh	SARS PLpro yeast
CC(=NNC(=O)c1ccncc1)c1ccccc1O	5%	3.2µM*	4.5µM*	-98*	?	·
CCC(C(=O)NC1CC1)n1nc(C)c2c(C)n(-c3ccc(C)cc3)nc2c1=O (stereo not given)	-12%	·	?	?	·	-1%
CCC(C)NC(=O)CCSc1nc(-c2ccc(OC)cc2)cc(C(F)(F)F)n1 (stereo not given)	-22%	22%[46.1 µM]	·	-31	2%[46.1 µM]	·
CCN(Cc1ccccc1)S(=O)(=O)c1cc(Br)cc2c1N(C(=O)C1CC1)CC2	-11%	?	·	?	-21%[46.1 µM]	·
O=C(Nc1ccc2oc(-c3ccncc3)nc2c1)c1ccccc1	10%	3%	0%	?	-26%	1%
Cc1[nH]c2ccc(OC(F)(F)F)cc2c1CCNCc1cccc([N+](=O)[O-])c1	-19%	?	?	?	10%	-4%
O=C(OCc1ccc([N+](=O)[O-])cc1)c1cc(S(=O)(=O)N2CCCCC2)ccc1N1CCOCC1	-29%	?	?	?	?	3%
COc1ccc([N+](=O)[O-])cc1NCC(=O)Nc1cc(S(=O)(=O)N2CCCCC2)ccc1C	-18%	·	11µM*	-99*	·	-2%
Cc1c(Cl)cccc1Nc1nc(NCCO)c2ccccc2n1	-11%	7.9µM*	10%	7	?	-7%
Cc1cc(C(=O)Cn2nnc3ccccc3c2=O)c(C)n1Cc1cccs1	-13%	?	-23%	6	?	18%
COc1ccc(Nc2cc3[nH]c(-c4ccccc4)cc3cn2)cc1	·	·	·	1	·	·
CNC(=S)SCCOc1ccccc1C	40%	0%	39%	-69*	11%	?
CCC(=O)OCc1cnc(C)c2oc(=O)c(C(=O)Nc3ccccc3C(F)(F)F)cc12	-16%	·	·	-4	24%[46.1 µM]	·
CN(c1ccccc1C(=O)O)S(C)(=O)=O	-2%	-34%	7%	-1	-16%	-1%
CCOc1ccc(S(=O)(=O)Nc2ccc3oc(C)c(C(=O)OC(C)C)c3c2)cc1	64%	·	·	30	-21%[46.1 µM]	·
COc1ccccc1[C@H]1/C(=C(\O)c2ccc(C)cc2)C(=O)C(=O)N1Cc1ccco1	·	-1%[46.1 µM]	·	·	·	·
c1ccc(-c2cn(-c3ccccc3)c3[n+]2CCCS3)cc1	?	?	-19%	-33	4%	-1%
O=C(NCCCN1CCOCC1)c1cc2c([nH]c3ccccc32)c(-c2cccc(Br)c2)n1	?	·	?	-21	·	-8%
O=C1CC(c2ccc(Cl)cc2)Sc2nc(-c3ccc(F)cc3)nn21 (stereo not given)	-19%	0%[46.1 µM]	·	13	-3%[46.1 µM]	·
COc1ccc(OC)c(Nc2cc(C)nc3nc(C)nn23)c1	-29%	·	?	34	·	0%
COc1ccc(NC(=O)c2c(Nc3ccccc3)sc(C(=O)c3ccc(F)cc3)c2N)cc1	?	6.3µM*	6.3µM*	-83*	13µM*	-10%
COc1cccc(C(C)(O)c2nc(-c3ccc(N(C)C)cc3)cs2)c1 (stereo not given)	-7%	·	·	-74*	·	·
CCN(CC)CCCNC(=O)c1cc2nc3c(c(C(F)(F)F)n2n1)CCc1ccccc1-3	-9%	?	1.6µM*	?	-3%	0%
CN1CCN(C(=O)c2sc(=S)n(-c3ccccc3)c2N)CC1	2%	?	19%	-92*	-2%	4%
O=C(Nc1ccc2ccccc2c1)c1ccc(Cl)cc1Cl	-28%	·	?	-38	·	1%
SMILES	FMDV antiviral	Marburg entry inh	HCV inhibitor	HCMV inh	Lassa entry inh	SARS PLpro yeast
COc1cc2c(c(OC)c1OC)-c1ccc(C(=O)O)cc1[C@@H](NC(C)=O)CC2	-3%	·	·	-16	·	·
COc1cccc(CNCc2ccccn2)c1OC	·	-1%	-7%	-61*	-1%	-3%
CCC(=O)Nc1ccccc1-c1nc2ccccc2n(C(C)C(=O)Nc2cccc(Cl)c2C)c1=O (stereo not given)	-19%	3%[46.1 µM]	·	-12	-8%[46.1 µM]	·
Cc1ccccc1CS(=O)(=O)c1ncc(Cl)c(C(=O)Nc2nnc(C(C)C)s2)n1	20µM*	?	·	-99*	?	·
Cc1ccc(Cc2nc3ccccc3nc2SCC(=O)Nc2ccc3c(c2)OCO3)cc1	6%	·	·	-66*	26%[46.1 µM]	·
C[C@H](NC(=O)c1nc[nH]c1C(=O)N1CCNCC1)C(=O)OC(C)(C)C	-9%	·	24%	-65*	·	2%
c1ccc(N2CCN(c3ccccc3)C2c2cccnc2)cc1	10µM*	6%	-9%	-21	0%	-3%
CS(=O)(=O)N(Cc1ccccc1)c1ccc(C(=O)Nc2cccc(Cl)c2)cc1	0%	·	·	-12	?	·
CC1CCN(c2nc(Cl)nc(Nc3ccc([N+](=O)[O-])cc3)n2)CC1	-23%	?	3%[0.335 µM]	64	-5%	-104%
Cc1ccc(NC(=O)c2sc3nc(C)nc(N4CCN(c5ccccn5)CC4)c3c2C)c(C)c1	-25%	11µM*	3%	?	-26%	-2%
COc1ccc(CC(=O)Nc2cccc(-c3nnc(-c4ccco4)o3)c2)cc1	?	?	?	?	?	7%
COc1ccc(-c2noc(CCC(=O)NCCCN3CCN(c4ccc(F)cc4)CC3)n2)cc1	?	·	22µM*	-64*	·	0%
O=C(Nc1cccc(-c2nc3ccccc3o2)c1)c1ccc(N2C(=O)C3C4C=CC(C4)C3C2=O)cc1 (stereo not given)	32µM*	?	?	-26	?	-7%
O=C(c1ccc(Br)cc1)N(Cc1nc2ccccc2c(=O)[nH]1)C1CCCC1	0%	?	?	-62*	?	0%
O=C(c1cn(C2CCCN(Cc3cccc(Oc4ccccc4)c3)C2)nn1)N1CCCC1 (stereo not given)	1%	·	·	·	·	·
COc1ccc2c(c1)c(=O)c(C(=O)c1ccccc1)cn2CC(=O)Nc1ccc2c(c1)OCO2	-11%	0%[46.1 µM]	·	-103*	1%[46.1 µM]	·
O=C(CSc1nc2ccc(Nc3nc(N4CCOCC4)nc(N4CCOCC4)n3)cc2s1)Nc1ccccc1F	-18%	·	?	-97*	·	1%
CC1CCN(S(=O)(=O)c2ccc(NC(=O)c3ccncc3)cc2)CC1	?	?	11µM*	-64*	?	5%
CCCC(=O)Nc1ccc(C(=O)NNC(=S)NC(=O)c2cccs2)cc1	·	-20%	-16%	-22	2%	-6%
Cc1c(Cl)cccc1NC(=S)NCCc1ccccn1	-5%	2%[14.2 µM]	-9%	-69*	-28%	0%
CCOC(=O)C1=C(CC)OC(N)=C(C#N)C1c1cccs1 (stereo not given)	·	1%	3%	32	12%	0%
CCCCC1(Cc2ccc(OC)c([N+](=O)[O-])c2)C(=O)N(c2ccccc2)N(c2ccccc2)C1=O	?	14µM*	?	?	?	-14%

Assay outcomes from PubChem.
